Growth data for 40 molecules are collected here from PubChem BioAssay (NCI).

The panel holds about 83,000 compounds, 20% with a hit somewhere; the sample as a whole holds those more often.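 How to read the values: 0–100, growth inhibition (40 = 60% inhibited); 0, no net growth; -100 to 0, cell death (-40 = 40% of starting cells died; -100 = all dead).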 A number with no mark means an inactive call. The source made the active and inactive calls.

The subject of the assay is OVCAR-3 ovarian. The experiment in a line: NCI-60 one-dose screen, 48 h (100 = growth as untreated, 0 = no growth, -100 = all killed). Particulars: 10 µM unless noted. On the procedure:
Growth inhibition of the OVCAR-3 human tumor cell line is measured as a screen for anti-cancer activity. Cells are grown in 96 well plates and exposed to the test compound for 48 hours. Compounds are tested at a single concentration, which is 10^-5 M for most compounds. The reported endpoint is percent growth (GI% or GIPRCNT), where numbers from 0 - 100% represent growth inhibition, and numbers from -100% - 0 represent cell death. For example, a value of 40 represents 60% growth inhibition. A value of 0 means no net growth occurred over the course of the experiment. A value of -40 indicates 40% of cells at the beginning of the experiment died by the end of the experiment. A value of -100 means all cells are dead at the end of the experiment.
NCI-60 Human Tumor Cell Lines Screen was performed using the standard one-dose NCI protocol, which is described in more detail at https://dtp.cancer.gov/discovery_development/nci-60/default.htm.
Compounds with GIPRCNT values below 10 were considered active. Activity score was based on GIPRCNT using the following formula: […]
Score is 0 for GIPRCNT values of 100 or above, 50 for GIPRCNT values of 0, and 100 for GIPRCNT values of -100.
Regarding `COc1ccc(-n2nc(C)c3c(Nc4ccc(NC(=O)Nc5c(Cl)cccc5Cl)cc4)ncnc32)cc1`, the growth was 40.8%. Next, `CCOc1nc(-c2ccccc2)cc2c(O)c(C(=O)O)[nH]c(=O)c12`: 101%; `CC(=O)c1cc2c(N)c(C(=O)Nc3cccc(F)c3C)sc2nc1C`: 108%. The result for `CN(C)[C@@H]1C(=O)C(C(=O)NCc2nc3[nH]cnc(=S)c3[nH]2)=C(O)[C@@]2(O)C(=O)C3=C(O)c4c(O)cccc4[C@@](C)(O)[C@H]3C[C@@H]12` reads 38.7%; that for `COc1ccc2c(c1)O/C(=C\c1cccc(OCC(=O)Nc3nc4c(s3)CCCC4)c1)C2=O`, 41.5%; that for `O=C1c2ccccc2OC=C(c2ccccc2)N1CCCCNc1ccc(S(=O)(=O)Nc2ncccn2)cc1`, 104%.

`Cn1cc(-c2nonc2-c2c[nH]c3ccccc23)c2cccnc21`: the growth was 15.2%.

Turning to `O=c1oc2c(C(F)(F)F)cccc2cc1-c1csc(Nc2ccc(OCCF)cc2)n1`, the growth was -21.4% (active). For `O=C1/C(=C/c2cn(-c3ccccc3)nc2-c2ccccc2)SC(=S)N1CCc1ccccc1`, the growth was 107%. As to `Cc1cc(N2CCOCC2)nc(NCc2cc(Nc3ccnc4cc(Cl)ccc34)ccc2F)n1`, the growth is -94.2% (active). The result for `C=CC(=O)Nc1cccc(-c2nc(SC)nc(Nc3cccc(OC)c3)c2C#N)c1` reads 52.1%; that for `Cc1cc(C)nc(SC2=C(Nc3cccc(Cl)c3C)C(=O)N(Cc3ccccc3)C2=O)n1`, 64.6% [30 µM]. Turning to `C=C1C(=O)O[C@H]2[C@H]1CC/C(C=Nc1ccc(C(F)(F)F)cc1N)=C\CC[C@@]1(C)O[C@@H]21`, the growth was -11.1% (active). Regarding `Cn1cc(-c2nonc2-c2cn(C)c3ccc(F)cc23)c2ccccc21`, the growth was -18.9% (active). Next, `CCCc1cc(=O)n2c(C(=O)Nc3ccc(F)cc3)c(C(=O)Nc3ccc(F)cc3)sc2n1`: 35.3% [30 µM]; `COc1cc(C=Nc2oc(-c3ccccc3)c(-c3ccccc3)c2C#N)cc(CN2CCCCC2)c1O`: 110%. As for `CCCc1cc(=O)n2c(C(=O)Nc3cccc(C(=O)OCC)c3)c(C(=O)Nc3ccc(F)cc3)sc2n1`, the growth is -4.26% [30 µM] (active). For the molecule `COc1ccc(-c2nc(SCC(=O)Nc3ccc(C(=O)/C=C/c4ccc(Cl)cc4)cc3)[nH]c(=O)c2C#N)cc1`, the growth is 101%. In the case of `Cc1nn(-c2cc(=O)[nH]c3ccccc23)c(N)c1C#N`, the growth is 106%.

For the molecule `COC(=O)c1cccc(NC(=O)c2ccc(-c3cccc(N)c3)o2)c1`, the growth is 107%.

For the molecule `O=c1cc(CSc2nnc(SCc3cc(=O)oc4c3ccc3ccccc34)o2)c2ccc3ccccc3c2o1`, the growth is 105%. Regarding `O=C(/C=C/c1cccc([N+](=O)[O-])c1)c1ccc(O)c(CN2CCN(c3cc4c(cc3F)c(=O)c(C(=O)O)cn4C3CC3)CC2)c1`, the growth was 7.92% (active). Next, `O=C1OCC2=C1C(c1ccncc1)c1cc3c(cc1N2CCO)OCO3` (stereo not given): 105%; `OC(COc1cccc2ccccc12)CN1CCN(c2ccccc2Cl)CC1` (stereo not given): 101%; `CCOc1nc(-c2ccccc2)cc2c(O)c(C(=O)N/N=C/c3ccc(O)cc3O)[nH]c(=O)c12`: 30.9%. The result for `O=C1Nc2c(ccc(Cl)c2Cl)/C1=C\c1ccc(C(F)(F)F)cc1` reads 68.2%; that for `O=C1NC(=O)C(c2ccc(Cl)cc2Cl)N1` (stereo not given), 112%; that for `O=[N+]([O-])c1ccccc1/C=N\NC(=S)N/N=C/c1ccccc1[N+](=O)[O-]`, -27% (active). With `COc1ccc(-c2nc3cc(C(=O)Nc4cc(OC)c(OC)c(OC)c4)ccc3n2C2CCCCC2)cc1`, the growth is 101%.

Take `CC1=NN(c2nc(-c3ccc(Cl)cc3)c(C#N)c(N3CCOCC3)n2)C(=O)C1`: the growth is 50.2%.

For the molecule `Clc1ccc2c(NCCCNc3nc(-n4ccnc4)nc4ccccc34)ccnc2c1`, the growth is 90.2%. Consider `COc1ccc(C(=O)/C=C/c2cccnc2Nc2cc(OC)c(OC)c(OC)c2)cc1`, for which the growth is 11.5%. Next, `c1ccc(-c2c(-c3ccccc3)[n+](Cc3ccc4ccccc4c3)c(-c3ccc(-c4nc5ccccc5s4)cc3)n2Cc2ccc3ccccc3c2)cc1`: -89.4% (active); `CC(C)(C)N1CCC1CN` (stereo not given): 103%; `CN(C)c1ccc(NC(=O)c2ccc(/C=C/C(=O)c3ncc[nH]3)cc2)cc1`: 25.7%. For the molecule `COc1cccc(-c2nc3sccn3c2-c2ccnc(NCCNS(=O)(=O)c3ccc(F)cc3)c2)c1`, the growth was 42%.

Turning to `Cc1cc(Nc2ccc(C)c(Cl)c2)n2nc(C(F)(F)F)nc2n1`, the growth is 15.2%.

Turning to `Cc1cc(N2CCCCC2)nc(NC2CCCC(Nc3ccnc4cc(Cl)ccc34)C2)n1` (stereo not given), the growth is -69% (active). For `OCCNc1nccc(N2CCN(c3ccnc4cc(Cl)ccc34)CC2)n1`, the growth was 81.1%.

In the case of `N#C/C(=C\c1ccc(-c2ccc(Cl)c(Cl)c2)o1)c1nc(-c2ccco2)cs1`, the growth was 81.1%.
